# According to PubChem BioAssay AID1159580 (chemical genetic matrix, 2015):
# Values joined by “and” are separate entries in the source; they are usually repeats but may differ in a detail not shown here. Identical values can stand only once. Hit rate of the full screen: of about 5,500 compounds, about 2,000 (36%) were called active. Roughly 18% stayed inconclusive and do not appear here. Some of the results follow. A number with no mark means an inactive call. Rule as the data show it: active = normalized growth mostly below about 0.91 (no sharp cut-off); inconclusive = no clear call, values can overlap the other calls; inactive = mostly above about 0.92.
# Assay: chemical genetic growth profiling, strain panel (AID 1159580);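 also: tested at 20 µM; growth read once vehicle control cultures reached saturation at 30 °C; 1 = growth at the plate median or of vehicle wells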
# Details: growth OD
compound,measurement,setting,value
NC(N)=NC(=O)c1nc(Cl)c(N)nc1N,normalized growth,"S. cerevisiae deletion strains, locus YKL009W, strain mrt4, stronger effect = lower value",1.03
same,normalized growth,"S. cerevisiae deletion strains, locus YKL068W, stronger effect = lower value",1
same,normalized growth,"S. cerevisiae deletion strains, locus YKL085W, strain MDH1 (second series), stronger effect = lower value",1.01
same,normalized growth,"S. cerevisiae deletion strains, locus YKL085W, strain MDH1, stronger effect = lower value",1.01
same,normalized growth,"S. cerevisiae deletion strains, locus YKL160W, strain elf1, stronger effect = lower value",1.02
same,normalized growth,"S. cerevisiae deletion strains, locus YKL190W, strain CNB1, stronger effect = lower value",0.994
same,normalized growth,"S. cerevisiae deletion strains, locus YKR001C, strain vps1, stronger effect = lower value",1.02
same,normalized growth,"S. cerevisiae deletion strains, locus YKR026C, strain gcn3, stronger effect = lower value",1.03
same,normalized growth,"S. cerevisiae deletion strains, locus YKR091W, strain srl3, stronger effect = lower value",1.03
same,normalized growth,"S. cerevisiae deletion strains, locus YLL001W, strain dnm1, stronger effect = lower value",1.02
same,normalized growth,"S. cerevisiae deletion strains, locus YLL026W, stronger effect = lower value",1.02
same,normalized growth,"S. cerevisiae deletion strains, locus YLL041C, strain sdh2, stronger effect = lower value",1
same,normalized growth,"S. cerevisiae deletion strains, locus YLR027C, strain aat2, stronger effect = lower value",1.02
same,normalized growth,"S. cerevisiae deletion strains, locus YLR039C, strain RIC1, stronger effect = lower value",1.31
same,normalized growth,"S. cerevisiae deletion strains, locus YLR058C, strain SHM2, stronger effect = lower value",1.01
same,normalized growth,"S. cerevisiae deletion strains, locus YLR102C, strain apc9, stronger effect = lower value",1
same,normalized growth,"S. cerevisiae deletion strains, locus YLR113W, strain HOG1, stronger effect = lower value",1.03
same,normalized growth,"S. cerevisiae deletion strains, locus YLR221C, strain rsa3, stronger effect = lower value",1.03
same,normalized growth,"S. cerevisiae deletion strains, locus YLR258W, strain gsy2, stronger effect = lower value",1.02
same,normalized growth,"S. cerevisiae deletion strains, locus YLR262C, strain YPT6 (second series), stronger effect = lower value",1.02
same,normalized growth,"S. cerevisiae deletion strains, locus YLR262C, strain YPT6, stronger effect = lower value",1.41 [resistant] (active)
same,normalized growth,"S. cerevisiae deletion strains, locus YLR268W, strain sec22, stronger effect = lower value",1.05
same,normalized growth,"S. cerevisiae deletion strains, locus YLR320W, strain mms22, stronger effect = lower value",1.01
same,normalized growth,"S. cerevisiae deletion strains, locus YLR330W, strain CHS5, stronger effect = lower value",1.01
same,normalized growth,"S. cerevisiae deletion strains, locus YLR342W, strain FKS1 (second series), stronger effect = lower value",0.893
same,normalized growth,"S. cerevisiae deletion strains, locus YLR342W, strain FKS1, stronger effect = lower value",1.03
same,normalized growth,"S. cerevisiae deletion strains, locus YLR357W, strain rsc2, stronger effect = lower value",1.02
same,normalized growth,"S. cerevisiae deletion strains, locus YLR370C, strain arc18, stronger effect = lower value",1.01
same,normalized growth,"S. cerevisiae deletion strains, locus YLR371W, strain rom2, stronger effect = lower value",1.03
same,normalized growth,"S. cerevisiae deletion strains, locus YLR384C, strain iki3, stronger effect = lower value",1.03
same,normalized growth,"S. cerevisiae deletion strains, locus YLR418C, strain cdc73, stronger effect = lower value",0.94
same,normalized growth,"S. cerevisiae deletion strains, locus YML016C, strain PPZ1, stronger effect = lower value",1.01
same,normalized growth,"S. cerevisiae deletion strains, locus YML032C, strain rad52, stronger effect = lower value",1.01
same,normalized growth,"S. cerevisiae deletion strains, locus YML120C, strain ndi1, stronger effect = lower value",1.01
same,normalized growth,"S. cerevisiae deletion strains, locus YML124C, strain tub3, stronger effect = lower value",1.02
same,normalized growth,"S. cerevisiae deletion strains, locus YMR058W, strain fet3, stronger effect = lower value",1.01
same,normalized growth,"S. cerevisiae deletion strains, locus YMR078C, strain ctf18, stronger effect = lower value",1.02
same,normalized growth,"S. cerevisiae deletion strains, locus YMR125W, strain sto1, stronger effect = lower value",1.02
same,normalized growth,"S. cerevisiae deletion strains, locus YMR129W, stronger effect = lower value",1
same,normalized growth,"S. cerevisiae deletion strains, locus YMR205C, strain PFK2, stronger effect = lower value",1.02
same,normalized growth,"S. cerevisiae deletion strains, locus YMR223W, strain ubp8, stronger effect = lower value",1.01
same,normalized growth,"S. cerevisiae deletion strains, locus YMR231W, strain pep5, stronger effect = lower value",1.02
same,normalized growth,"S. cerevisiae deletion strains, locus YMR307W, strain GAS1, stronger effect = lower value",1.02 and 0.992
same,normalized growth,"S. cerevisiae deletion strains, locus YNL067W, strain RPL9B, stronger effect = lower value",1
same,normalized growth,"S. cerevisiae deletion strains, locus YNL071W, strain lat1, stronger effect = lower value",1.01
same,normalized growth,"S. cerevisiae deletion strains, locus YNL128W, strain TEP1, stronger effect = lower value",0.981
same,normalized growth,"S. cerevisiae deletion strains, locus YNL153C, strain GIM3, stronger effect = lower value",1
same,normalized growth,"S. cerevisiae deletion strains, locus YNL175C, strain NOP13, stronger effect = lower value",0.994
same,normalized growth,"S. cerevisiae deletion strains, locus YNL183C, strain NPR1, stronger effect = lower value",0.948
same,normalized growth,"S. cerevisiae deletion strains, locus YNL197C, strain WHI3, stronger effect = lower value",0.992
same,normalized growth,"S. cerevisiae deletion strains, locus YNL209W, strain ssb2, stronger effect = lower value",1
same,normalized growth,"S. cerevisiae deletion strains, locus YNL224C, strain SQS1, stronger effect = lower value",1
same,normalized growth,"S. cerevisiae deletion strains, locus YNL233W, strain BNI4, stronger effect = lower value",1
same,normalized growth,"S. cerevisiae deletion strains, locus YNL248C, strain rpa49, stronger effect = lower value",1.03
same,normalized growth,"S. cerevisiae deletion strains, locus YNL250W, strain rad50, stronger effect = lower value",1.02
same,normalized growth,"S. cerevisiae deletion strains, locus YNL271C, strain bni1, stronger effect = lower value",1.03
same,normalized growth,"S. cerevisiae deletion strains, locus YNL298W, strain CLA4, stronger effect = lower value",1.02
same,normalized growth,"S. cerevisiae deletion strains, locus YNL307C, strain MCK1, stronger effect = lower value",1.01
same,normalized growth,"S. cerevisiae deletion strains, locus YNL322C, strain KRE1 (second series), stronger effect = lower value",1.02
same,normalized growth,"S. cerevisiae deletion strains, locus YNL322C, strain KRE1, stronger effect = lower value",1.01
same,normalized growth,"S. cerevisiae deletion strains, locus YNR049C, strain mso1, stronger effect = lower value",1.02
same,normalized growth,"S. cerevisiae deletion strains, locus YNR052C, strain pop2, stronger effect = lower value",1.01
same,normalized growth,"S. cerevisiae deletion strains, locus YOL006C, strain TOP1, stronger effect = lower value",0.949
same,normalized growth,"S. cerevisiae deletion strains, locus YOL012C, strain htz1",1.27
same,normalized growth,"S. cerevisiae deletion strains, locus YOL147C, strain pex11, stronger effect = lower value",1.02
same,normalized growth,"S. cerevisiae deletion strains, locus YOR001W, strain rrp6, stronger effect = lower value",1.03
same,normalized growth,"S. cerevisiae deletion strains, locus YOR061W, strain CKA2, stronger effect = lower value",1.01
same,normalized growth,"S. cerevisiae deletion strains, locus YOR069W, strain VPS5, stronger effect = lower value",1
same,normalized growth,"S. cerevisiae deletion strains, locus YOR070C, strain gyp1, stronger effect = lower value",1.01
same,normalized growth,"S. cerevisiae deletion strains, locus YOR080W, strain dia2, stronger effect = lower value",1.04
same,normalized growth,"S. cerevisiae deletion strains, locus YOR083W, strain WHI5 (second series), stronger effect = lower value",1.01
same,normalized growth,"S. cerevisiae deletion strains, locus YOR083W, strain WHI5, stronger effect = lower value",1.04
same,normalized growth,"S. cerevisiae deletion strains, locus YOR106W, strain vam3, stronger effect = lower value",0.997
same,normalized growth,"S. cerevisiae deletion strains, locus YOR136W, strain idh2, stronger effect = lower value",1.04
same,normalized growth,"S. cerevisiae deletion strains, locus YOR144C, strain elg1, stronger effect = lower value",1.01
same,normalized growth,"S. cerevisiae deletion strains, locus YOR184W, strain ser1, stronger effect = lower value",1.05
same,normalized growth,"S. cerevisiae deletion strains, locus YOR231W, strain MKK1, stronger effect = lower value",0.998
same,normalized growth,"S. cerevisiae deletion strains, locus YOR265W, strain rbl2, stronger effect = lower value",1.02
same,normalized growth,"S. cerevisiae deletion strains, locus YOR270C, strain vph1, stronger effect = lower value",1.03
same,normalized growth,"S. cerevisiae deletion strains, locus YOR290C, strain snf2, stronger effect = lower value",0.985
same,normalized growth,"S. cerevisiae deletion strains, locus YOR316C, strain cot1, stronger effect = lower value",1.01
same,normalized growth,"S. cerevisiae deletion strains, locus YPL051W, strain arl3, stronger effect = lower value",1.03
same,normalized growth,"S. cerevisiae deletion strains, locus YPL078C, strain atp4, stronger effect = lower value",1.04
same,normalized growth,"S. cerevisiae deletion strains, locus YPL106C, strain sse1, stronger effect = lower value",1
same,normalized growth,"S. cerevisiae deletion strains, locus YPL240C, strain hsp82, stronger effect = lower value",1.02
same,normalized growth,"S. cerevisiae deletion strains, locus YPL241C, strain CIN2, stronger effect = lower value",0.998 and 0.996
same,normalized growth,"S. cerevisiae deletion strains, locus YPL256C, strain CLN2, stronger effect = lower value",1.01
same,normalized growth,"S. cerevisiae deletion strains, locus YPR119W, strain clb2, stronger effect = lower value",1.01
same,normalized growth,"S. cerevisiae deletion strains, locus YPR141C, strain kar3, stronger effect = lower value",1.01
same,normalized growth,"S. cerevisiae deletion strains, locus YPR163C, strain tif3, stronger effect = lower value",1.02
same,normalized growth,"S. cerevisiae deletion strains, locus YPR167C, strain met16, stronger effect = lower value",1.02
same,normalized growth,"S. cerevisiae deletion strains, strain wtn01, stronger effect = lower value",1.01
same,normalized growth,"S. cerevisiae strains, strain wild type, stronger effect = lower value",1
